# Source: PubChem BioAssay
# A selection: hits, their analogues and other compounds. The true share with any hit is near 5.8%.
# VP16 counter: counter-screen for ROR gamma inhibitors: Gal4-VP16 reporter; Drosophila S2 Gal4-VP16 UAS-luciferase, luminescence, 20 h; Potency, µM (doses to about 53.6 µM), without a hit: top-dose activity, negative = inhibition, actives largely listed as inhibitors; 310,000 tested, 3.5% active;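 note: Gal4-VP16 expression switched on by copper sulfate through the metallothionein promoter; potency is the fitted concentration of half-maximal effect; % is set by controls: 0 for no effect and ±100 for the full control effect; nearly all actives have a fitted effect of over 50% in size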
# uPA surface inh: inhibitors of cell surface uPA generation. AID 540303. cell surface uPA generation assay, qHTS. 330,000 tested, 0.31% active. Potency, µM (doses to about 38.3 µM), for the others: top-dose activity change, negative = inhibition, actives largely listed as inhibitors; active = well fitted inhibition curve with a large enough effect; inconclusive = small, poorly fitted or top-dose-only effect; inactive = no such curve, though single readings can be large or run the other way; tested in mouse RAW 264.7 cells; note: potency is the fitted concentration of half-maximal effect; % is set by controls: 0 for no effect and ±100 for the full control effect; nearly all actives have a fitted effect of over 55% in size
# TRPV1 ag: activates the human vanilloid receptor TRPV1. 320,000 tested, 0.19% active. activation, % at 8.33 µM. TRPV1-expressing cells, Fluo-8 calcium influx, agonist mode; in the data active = activation above about 80%; inconclusive = between about 30% and that limit; note: 0% is about no effect
#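 Fluo-8 calcium influx in TRPV1-expressing cells, kinetic read (ex 480/em 520 nm). Compound added and read 3 min for agonist activity, followed by capsaicin at EC20 final and 2 min further read for enhancement.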
# TRPV1 potentiator: potentiators of human vanilloid receptor 1 (TRPV1); AID 540277; 320,000 tested, 0.02% active; Q8NER1; TRPV1-expressing cells, Fluo-8 calcium influx, capsaicin EC20 potentiation; potentiation, % at 8.33 µM; in the data active = potentiation above about 80%; inconclusive = between about 30% and that limit; note: 0% is about no effect
#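 Fluo-8 calcium influx in TRPV1-expressing cells, kinetic read (ex 480/em 520 nm). Compound added and read 3 min for agonist activity, followed by capsaicin at EC20 final and 2 min further read for enhancement.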
# RORgamma inh: inhibitors of mouse ROR gamma transcriptional activity. P51450. Drosophila S2 Gal4-RORgamma UAS-luciferase reporter, 20 h. Potency, µM (series often up to 53.6 µM), for the others: at the highest dose activity change, negative = inhibition, most hits filed as inhibitors. 310,000 tested, 5.4% active. AID 2551; note: potency is the fitted concentration of half-maximal effect; % is set by controls: 0 for no effect and ±100 for the full control effect; nearly all actives have a fitted effect of over 60% in size
# Target sequence (P51450 whole entry, looked up, the tested form may be a part): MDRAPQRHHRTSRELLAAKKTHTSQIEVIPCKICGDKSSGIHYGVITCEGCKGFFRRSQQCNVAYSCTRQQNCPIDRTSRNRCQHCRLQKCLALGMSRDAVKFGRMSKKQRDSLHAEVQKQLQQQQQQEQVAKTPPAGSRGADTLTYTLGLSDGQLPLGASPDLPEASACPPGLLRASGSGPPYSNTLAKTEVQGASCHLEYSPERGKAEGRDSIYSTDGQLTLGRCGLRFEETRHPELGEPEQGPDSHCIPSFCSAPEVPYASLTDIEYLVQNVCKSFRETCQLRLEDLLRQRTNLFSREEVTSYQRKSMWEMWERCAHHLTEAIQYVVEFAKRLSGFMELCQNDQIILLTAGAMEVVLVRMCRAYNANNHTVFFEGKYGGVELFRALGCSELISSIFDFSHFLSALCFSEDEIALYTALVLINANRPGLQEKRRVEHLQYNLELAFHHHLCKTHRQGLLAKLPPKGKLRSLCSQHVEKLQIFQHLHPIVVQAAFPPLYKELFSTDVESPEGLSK
#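 Schneider cells (Drosophila), stable Gal4 DBD–ROR gamma + UAS-luc; 1 hr cmpd preincubation; Cu2+ induction 700 uM final; 20 hr ambient; luminescence.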
# An asterisk follows results filed as active; ? = inconclusive; · = no result given; [ ] = another dose, or the depositor's remark. Unless noted, calls come from the whole dose curve; as a rule, active = well fitted curve in the direction sought with a large enough effect; inconclusive = small, poorly fitted or top-dose-only effect, or another doubt; inactive = no such curve, though single readings can be large; an effect the other way counts as inactive or inconclusive.
SMILES,VP16 counter,uPA surface inh,TRPV1 ag,TRPV1 potentiator,RORgamma inh
O=c1c(CCc2ccccc2)nc2cnc(N3CCNCC3)nc2n1Cc1ccc(F)cc1,?,·,·,·,4.5µM*
Cc1cc(C)cc(C(=O)NCC(=O)OCC(=O)Nc2cccnc2Cl)c1,-12%,-2%,10,-1,0%
COC(=O)Cc1ccc(NC(=S)Nc2cccc(C)n2)cc1,?,·,-1,0,4.5µM*
Cc1ccc(C2=Nc3ccccc3N=C(C(Cl)Cl)C2)cc1,?,-16%,25,-11,11µM*
CCN(CC)S(=O)(=O)c1cc(NC(=O)C(=O)c2c(-c3ccccc3)cc3ccccn23)ccc1C,-3%,-3%,2,14,-20%
CC/C(=N\NC(=O)c1ccc(-c2ccccc2)cc1)C12CC3CC(CC(C3)C1)C2,?,0%,24,-20,22µM*
COC(=O)c1ccccc1NC(=S)NC(=O)c1ccc2ccccc2c1,?,1%,1,-4,?
COc1ccc(C2=Nn3c(nnc3-c3cccc(OC)c3OC)SC2)cc1OC,4%,·,·,·,-6%
COc1ccc(OC)c(C2C(C(=O)N(C)C)=C(C)Nc3nc4ccccc4n32)c1 (stereo unspecified),5%,-1%,-4,-1,-23%
O=C(N/N=C/CCc1ccccc1)c1ccc(CN2c3cccc4cccc(c34)S2(=O)=O)cc1,?,11%,4,-8,11µM*
COc1ccc(OC)c(NC(=O)C(=O)NNC(=O)C23CC4CC(CC(C4)C2)C3)c1,?,-1%,27,-11,2.5µM*
C(=N\Nc1nc2ccccc2[nH]1)/c1ccccc1,?,-7%,24,-10,10µM*
COc1ccc(NC2=NCCCCC2)cc1,-3%,-1%,0,12,6%
CC(=O)OC[C@@H]1O[C@@H](O/N=C2/C[C@@H](O)[C@@H](O)[C@@H]3[C@@H]4C(=O)N(Cc5ccccc5)C(=O)[C@H]4CC[C@H]23)[C@H](OC(C)=O)[C@H](OC(C)=O)[C@@H]1OC(C)=O,0%[10 µM],·,·,·,-5%[10 µM]
Cc1ccc(-c2n[nH]c(=S)n2/N=C/C=C\c2ccccc2[N+](=O)[O-])cc1,-21%,4%,11,-6,?
CCN(CC)C(=O)c1[nH]cnc1C(=O)N[C@@H](Cc1ccccc1)C(=O)OCc1ccccc1,?,0%,?,-3,14µM*
COc1ccccc1-c1nnc(NC(=O)C(C)SC2=NCCS2)s1 (stereo unspecified),?,-16%,8,11,13µM*
O=[N+]([O-])c1ccc(C=Nc2ccc(Cl)c([N+](=O)[O-])c2)s1,-24%[10 µM],·,1,17,?
COc1ccc(NC(=O)Cn2c(=O)oc3cc(S(=O)(=O)N4CCCC4)ccc32)cc1,-8%,4%,1,15,24%
Cc1ccc(NC(=S)NC(=O)CC2CC(C)(C)OC2=O)cc1 (stereo unspecified),-6%,?,6,-6,?
Cc1cccc(-n2ncc3c(Nc4ccc(F)cc4)ncnc32)c1,11µM*,0%,?,6,-13%
CN(C)c1ccc(Nc2nc(N)c3ccccc3n2)cc1,3.5µM*,-12%,-4,-5,?
COc1ccc(NC(=S)NCCc2ccccc2)c(C)c1,4µM*,4%,7,-21,6.3µM*
CC(C)C[C@H](NC(=O)c1nc[nH]c1C(=O)N(C)Cc1ccccc1)C(=O)OCc1ccccc1,3.5µM*,-10%,26,3,-11%
O=C(CCc1c[nH]c2ccccc12)NCCc1ccc(Cl)cc1,0%,-1%,80*,0,39%
SMILES,VP16 counter,uPA surface inh,TRPV1 ag,TRPV1 potentiator,RORgamma inh
COc1ccc(NC(C)=O)cc1NC(C)C(=O)Nc1ccc(F)c(F)c1F (stereo unspecified),4%,1%,-5,11,15%
C/C(=N\NC(=O)c1ccc(Cl)cc1)c1cccs1,16µM*,-13%,12,-8,7.1µM*
Cc1ccc(N2CCN(C(=O)Nc3cccc([N+](=O)[O-])c3)CC2C)cc1 (stereo unspecified),-10%,4%,83*,1,?
O=C(NCc1ccccn1)C(=O)Nc1nc(C23CC4CC(CC(C4)C2)C3)cs1,10µM*,?,26,-5,2.8µM*
CC12CCC=CC1C(c1ccc3ccccc3c1C=Cc1ccccc1)N(Cc1ccccc1)C2=O (stereo unspecified),-4%,·,·,·,-4%
CN[C@H]1CCc2cc(OC)c(OC)c(OC)c2-c2ccc(N[C@@H]3CCCCNC3=O)c(=O)cc21,-4%,·,·,·,-6%
CCS(=O)(=O)c1ccc(C=NNc2nc3ccccc3o2)cc1,·,1%,·,·,·
